The record followed here is PubChem BioAssay (Tox21).

Values joined by “and” are separate entries in the source; they are usually repeats but may differ in a detail not shown here. Equal values may be shown once. Unmarked numbers belong to inactive results. Records with an inconclusive call do not appear. Active and inactive are the calls of the source. Unless noted, calls come from the whole dose curve; as a rule, active = well fitted curve in the direction sought with a large enough effect in the repeat runs; inconclusive = weak or mixed curves; inactive = no such curve, though single readings can be large; an effect the other way counts as inactive or inconclusive.

A short description of test [1]: qHTS assay to identify small molecule agonists of the hypoxia (HIF-1) signaling pathway - cell viability counter screen (AID 1224844; calls by dose curve; note: nearly all actives have a fitted effect of over 50% in size). Put shortly: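 HRE-bla ME-180 cells in medium with 0.5% dialyzed FBS were preincubated 5 hrs at 37C, exposed to compounds for 17 hrs, then viability was read as CellTiter-Glo luminescence after 30 min at room temperature, in the reporter wells.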
In general terms: qHTS replaces the single test concentration by a dilution series.

Test [2] in a line: qHTS assay to identify small molecule agonists of the hypoxia (HIF-1) signaling pathway (AID 1224846; active = well fitted activation curve with a large enough effect in the signal ratio in the repeat runs, not every such curve was filed as active; the % refers to the signal ratio). Put shortly: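 HRE-bla ME-180 cells (beta-lactamase reporter under hypoxia response element) were plated at 2,000 cells/well in medium with 0.5% dialyzed FBS, rested 5 hrs, then given compounds in DMSO for 17 hrs at 37C, 5% CO2. Reporter induction was read with CCF4-AM FRET substrate.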

Test [3] is described as follows: qHTS assay to identify small molecule agonists of H2AX - cell viability counter screen (AID 1224847; calls by dose curve; note: top concentration of the series differs between compounds; nearly all actives have a fitted effect of over 30% in size). The method, boiled down:
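After overnight plating of 1000 CHO-K1 cells per well, a 15-concentration compound series was applied for 3 hr at 37C. Luminescence from CellTiter-Glo, read following 30 min at room temperature, reflected cell viability.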

Test [4] is described as follows: qHTS assay to identify small molecule antagonists of the estrogen related receptor (ERR) signaling pathway from Tox21 library (AID 1224848). Note: nearly all actives have a fitted effect of over 50% in size. Note: potency is the fitted concentration of half-maximal effect. The method, boiled down: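 ERR reporter cell line (from NTP) seeded 2,000 cells/well, rested 6 h at 37 C/5% CO2, then pin-dosed with compounds in DMSO. After 18 h at 37 C, ONE-Glo added; luminescence read after 30 min at room temperature.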

The nature of test [5]: qHTS assay to identify small molecule agonists of the estrogen related receptor (ERR) signaling pathway from Tox21 library (AID 1224849; calls by dose curve; note: nearly all actives have a fitted effect of over 15% in size). The settings on record: ERR reporter cell line, ONE-Glo luciferase, 18 h; at 92.4 µM (top of the series). The method, boiled down:
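ERR reporter cell line (NTP) seeded, rested 6 h at 37 C/5% CO2, then pinned with Tox21 compounds in DMSO. After 18 h at 37 C, ONE-Glo luciferase luminescence was read following 30 min at room temperature.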

Test [6] in a line: qHTS RealTime-Glo MT Cell Viability Assay in HepG2 cells - 24 hour (AID 1224867). Note: nearly all actives have a fitted effect of over 50% in size. Put shortly: (§1)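 Cells + NanoLuc/prosubstrate dispensed (600 cells/well) → 5 h at 37 C/5% CO2 → compounds in DMSO transferred → 40 h incubation at 37 C, luminescence read at 0, 8, 16, 24, 32, 40 h.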
The nature of test [7]: qHTS RealTime-Glo MT Cell Viability Assay in HEK293 cells - 32 hour (AID 1224868). Note: top concentration of the series differs between compounds; nearly all actives have a fitted effect of over 50% in size. The method, boiled down:
(§2)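 Tox21 10K qHTS, HEK293, 600 cells/well, RealTime-Glo reagent co-dispensed with cells; 5 h preincubation, compound by pintool, 37 C, luminescence at 0–40 h.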

The nature of test [8]: A CellTox Green Cytotoxicity Assay to monitor cytotoxicity in HEK293 cells - 0 hour (AID 1224869). Note: nearly all actives have a fitted effect of over 50% in size. Put shortly: (§3)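 HEK293 cells premixed with CellTox Green dye were seeded at 600 cells/well and left 5 h at 37 C/5% CO2 before pin transfer of 23 nL compound in DMSO. Fluorescence from dye bound to dead-cell DNA was read during 40 h treatment.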
Test [9] is described as follows: qHTS RealTime-Glo MT Cell Viability Assay in HepG2 cells - 40 hour (AID 1224870). Note: nearly all actives have a fitted effect of over 50% in size. Put shortly: (§4)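 HepG2 cells (600/well) mixed with RealTime-Glo MT reagent, settled 5 h at 37 C/5% CO2 before compound addition. Nonlytic NanoLuc luminescence from viable-cell prosubstrate reduction read repeatedly during 40 h treatment at 37 C.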
A short description of test [10]: A CellTox Green Cytotoxicity Assay to monitor cytotoxicity in HEK293 cells - 40 hour (AID 1224871). Note: nearly all actives have a fitted effect of over 45% in size. The method, boiled down:
as §3

Test [11] can be described thus: qHTS RealTime-Glo MT Cell Viability Assay in HEK293 cells - 16 hour (AID 1224872). The method, boiled down: as §2
A short description of test [12]: qHTS RealTime-Glo MT Cell Viability Assay in HepG2 cells - 8 hour (AID 1224873). Note: nearly all actives have a fitted effect of over 55% in size. Put shortly: as §4
A short description of test [13]: qHTS RealTime-Glo MT Cell Viability Assay in HEK293 cells - 40 hour (AID 1224874). Note: nearly all actives have a fitted effect of over 50% in size. Note: potency is the fitted concentration of half-maximal effect. The settings on record: RealTime-Glo luminescence; max response: active compounds read low. The method, boiled down: (§5)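 HEK293 cells mixed with RealTime-Glo reagents (NanoLuc plus cell-permeant prosubstrate) at 600 cells/well, preincubated 5 h at 37 C/5% CO2, then given 23 nL compound in DMSO. Nonlytic luminescence from viable cells was read at 0, 8, 16, 24, 32 and 40 h.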

Test [14] can be described thus: A CellTox Green Cytotoxicity Assay to monitor cytotoxicity in HEK293 cells - 24 hour (AID 1224875). Note: nearly all actives have a fitted effect of over 45% in size. Put shortly: as §3
A short description of test [15]: A CellTox Green Cytotoxicity Assay to monitor cytotoxicity in HepG2 cells - 16 hour (AID 1224876). Note: nearly all actives have a fitted effect of over 45% in size. The method, boiled down:
(§6)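 HepG2 cells were seeded together with the CellTox Green dye at 600 cells/well, left 5 h at 37 C/5% CO2, then given compounds in DMSO. Fluorescence from dye bound to dead-cell DNA was read repeatedly over 40 h of treatment at 37 C.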

Test [16] is described as follows: qHTS RealTime-Glo MT Cell Viability Assay in HepG2 cells - 32 hour (AID 1224877). Note: nearly all actives have a fitted effect of over 55% in size. The method, boiled down:
as §1

Test [17] in a line: A CellTox Green Cytotoxicity Assay to monitor cytotoxicity in HepG2 cells - 24 hour (AID 1224878). Note: nearly all actives have a fitted effect of over 45% in size. The method, boiled down:
as §6

The nature of test [18]: A CellTox Green Cytotoxicity Assay to monitor cytotoxicity in HepG2 cells - 40 hour (AID 1224879). Note: nearly all actives have a fitted effect of over 40% in size. The method, boiled down:
as §6

Test [19] is described as follows: qHTS RealTime-Glo MT Cell Viability Assay in HEK293 cells - 0 hour (AID 1224880). The method, boiled down: as §5
Test [20] in a line: qHTS assay to identify small molecule agonists of H2AX (AID 1224845; active = well fitted activation curve with a large enough effect in the signal ratio in the repeat runs, not every such curve was filed as active; the % refers to the signal ratio). The method, boiled down:
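Wild-type CHO-K1 cells, plated overnight, exposed 3hr at 37C to 15 concentrations (0.76% DMSO final). Lysed, then HTRF anti-pH2AX (S139) cryptate and anti-H2AX-d2 antibodies, 24 hr room temperature; 665/620 nm emission read.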
% is set by controls: 0 for no effect and ±100 for the full control effect.

Take `C1CS1`: the Potency entry in test [1], in test [3], in test [4], in [6], in [7] and in test [8] was “inactive” each time. Moreover, the Potency result in test [9], in test [10], in test [11], in [12], in [14] and in test [15] was “inactive” in each case. Further, the Potency entry in test [16], in [17] and in test [18] was “inactive” in each case. Moreover, the result in [2] and in test [19] was inactive. Further, the activity change, positive = activation in [5] is -0.221%. In [13], the max response is 12%.

`CC(C)(C#N)C(C)(C)C#N`: the Potency result in test [1], in test [3], in test [4], in test [6], in test [7] and in [8] was “inactive” in each case. Besides, the Potency result in [9], in [10], in test [11], in [12], in test [14] and in [15] was “inactive” in each case. In addition, the Potency result in test [16], in [17] and in test [18] was “inactive” throughout. The call in test [2] and in [19] was inactive. Further, the activity change, positive = activation in test [5] was -14.1%. Also, the max response in test [13] is 1.19%.

As to `CCc1cnc(C2=NC(C)(C(C)C)C(=O)N2)c(C(=O)O)c1` (stereo not given), the Potency entry in test [1], in [20], in [3], in test [6], in [7] and in [8] was “inactive” each time. Moreover, the Potency result in test [9], in [10], in test [11], in [14], in test [15] and in test [16] was “inactive” throughout. In addition, the Potency result in [17] and in test [18] was “inactive” each time. For the same compound, the max response in test [13] is 1.73% and 22.4%. Moreover, the outcome in [19] was inactive.

For `C=CCOC(=O)C(C)(C)OC(=O)c1cc(-n2c(=O)cc(C(F)(F)F)n(C)c2=O)ccc1Cl`, the Potency entry in [1], in test [3], in test [6], in [9], in test [10] and in test [12] was “inactive” each time. In addition, the Potency entry in test [14], in [15], in test [16], in test [17] and in test [18] was “inactive” throughout. Further, the call in test [2] was inactive. Besides, the results for the Potency in [4] and in test [13] were 26.8 µM (active) and 21.5 µM (active), respectively. Further, the activity change, positive = activation in [5] was -42.4%.

With `CCC(=O)O[C@@H]1C=C2CCC3C(CCC4(C)C3CC[C@@H]4OC(=O)CC)C2CC1` (stereo not given in full), the Potency result in [1], in test [20], in test [3], in test [6], in test [7] and in test [9] was “inactive” each time. The Potency result in test [11], in [12], in test [14], in test [17] and in [18] was “inactive” each time. Besides, the max response in test [13] was -21.1%. Also, the compound was classed as inactive in test [19].

Regarding `CC1(C)CC(=O)CC(C)(C)N1[O]`, the Potency entry in test [1], in [3], in test [4], in test [6], in test [7] and in test [8] was “inactive” throughout. The Potency result in [9], in [10], in test [11], in test [12], in test [14] and in test [16] was “inactive” throughout. Besides, the Potency result in test [17] and in [18] was “inactive” in each case. Moreover, the call in test [2] and in test [19] was inactive. In test [5], the activity change, positive = activation is -0.242%. For the same compound, the max response in [13] is 2.69%.
